Article PMC12864922, “TDP-43 directly inhibits mRNA accumulation in neurites through modulation of mRNA stability”
In all, about 9,900 sequences were measured (“r (bound/input frequency ratio)”: median about 0.7, highest 2% from about 6.5 on). Shown is part of a subset that was picked to be rich in the highest values.

B1: ENSMUSG00000042529.380|Kcnj12 (ssRNA)
RNA: GGGAGUUCUACAGUCCGACGAUCGCUUCGAUAUCCGCAUGCUAUUUAAAUUUGGGUAAGGUGGGUUUCAUGCUCACCAACCUGAACUGGUCAGGCUGGAUGCUGGCCACAGACAUGAUCAGUCCGACUUGAGUCCCUGCCCUGCCCUGGUUAUGCAGGCUGUACGACGCAGUGUGCAUCAGUCUGAGGAGUCUGGUGGUAAGUAAGCCUCUGCAGCAGACCCUGUCGGAGGCCAUGGGGGCGUGUGUGUGUGUGUGUGUGUGUGUGUGUGUGUGUGUGUGUGUGUGUGUGUGUGAACAUGUGUCUCUUGCGGUCGCACUAGUGUGGAAUUCUCGGGUGUCAAGG
B2: ENSMUSG00000043670.121|Diras1 (ssRNA)
RNA: GGGAGUUCUACAGUCCGACGAUCGCUUCGAUAUCCGCAUGCUAUGUCUGCACACCAGGGUGGAUGGGCCCGAGGGCUGGGCCUCAGGCACCAGGCAAUAAACACAGGGCCUGCAGCAAUGCCCUGGCCACCCCGAGUACCACCUCUGGAAUAGCAGACGCCCACAGCACAAGCCCAGGACUGUCCCUUCAGGGGAGGCACACUGGAACCCUGAACUUGGAGUGUGGAGUGGCUGCCUGGACACUGCCCACCUGGACACCAGCCUUCUGCUGAGAUAGAGACCUUGGCACAGUGGCACCUCGACCUCUUGCGGUCGCACUAGUGUGGAAUUCUCGGGUGUCAAGG
B3: ENSMUSG00000061578.23|Ksr2 (ssRNA)
RNA: GGGAGUUCUACAGUCCGACGAUCGCUUCGAUAUCCGCAUGCUAGUGAUGACGUCACAGAGGCUGUCCACACCUUCGACUUGUACCCCGUUACUCAGGCACGAUCAGGGACCACUCAACUAGGACCAAACUGGGCCAGAGAGGGUCCCAUGUGUGGUGUGAAGGAGCCACAGACUGAGCACACCACCUCGGACUGUGGAGACCAAGACACAUGCCCAGUGGGCAGACUCAGACUCACACGCUGGACCAGUGUGUGCGCAUGUGUCUACACAUGGACAGGGCCAACUGCUAUCCUUCUGCCUGGACUCUUGCGGUCGCACUAGUGUGGAAUUCUCGGGUGUCAAGG
B4: ENSMUSG00000031028.210|Tub (ssRNA)
RNA: GGGAGUUCUACAGUCCGACGAUCGCUUCGAUAUCCGCAUGCUAAAUGUAUAAGGUUGGAAACCUUUCAGUAGGGAAUCAGGCAGUUCCCUGUUGAAAGUUGUCUGAGUUUUUGCACACCAUUCUGAUCUGAUGUGGCCUGUGCCUGGCUCCUCUAUGAGGACUUCGAGCUGUGCACAGACCUUAGCAGGACCACUGCACACUUUGUGUCUGUGUGACAGGCAGCCCAAGGGUUCUGGGGCUGGGCUUGGACACGCCCUCCAUUGGGAUGGCACCACUCAUCUGGUGGGCUUGGGAACUCCAAGCUCUUGCGGUCGCACUAGUGUGGAAUUCUCGGGUGUCAAGG
B5: ENSMUSG00000061578.1090|Ksr2 (ssRNA)
RNA: GGGAGUUCUACAGUCCGACGAUCGCUUCGAUAUCCGCAUGCUAAGCAGCCAACCAUGAAAAUAGAGGUUUGUAAUGUACAGAAGGCUGGGGGAGCUUUCAGGGGUGUGGCCAGUUAUGUACAGAUGUGAAGCUGAGGUCUGAAGGAAAUGGAGGAAGUAGGAAGAUCAGACUGGUUGAAUUAGAAGUCUGUCACUCUAGGUGCUAAGUGACCUUGGACCCAGUCAGUUCUUGGAUUUCUGUUGUAGCCCAGGCUAGCCUCGAACCCUUGAUCCUCCUGUUCCUGGUAGAGAAACAGCCACUAACUCUUGCGGUCGCACUAGUGUGGAAUUCUCGGGUGUCAAGG
B6: ENSMUSG00000061578.39|Ksr2 (ssRNA)
RNA: GGGAGUUCUACAGUCCGACGAUCGCUUCGAUAUCCGCAUGCUAAGGGUCCCAUGUGUGGUGUGAAGGAGCCACAGACUGAGCACACCACCUCGGACUGUGGAGACCAAGACACAUGCCCAGUGGGCAGACUCAGACUCACACGCUGGACCAGUGUGUGCGCAUGUGUCUACACAUGGACAGGGCCAACUGCUAUCCUUCUGCCUGGACGAGCCAGCUGUGGAGUGUCCCAGCUGUGCUAUCCUGGAACACAGAACCAGGAUGGAACCAGAAACAAUACACCUGCUCCGUUGUCAAGGCUUCUACUCUUGCGGUCGCACUAGUGUGGAAUUCUCGGGUGUCAAGG
B7: ENSMUSG00000042529.383|Kcnj12 (ssRNA)
RNA: GGGAGUUCUACAGUCCGACGAUCGCUUCGAUAUCCGCAUGCUAGGGUUUCAUGCUCACCAACCUGAACUGGUCAGGCUGGAUGCUGGCCACAGACAUGAUCAGUCCGACUUGAGUCCCUGCCCUGCCCUGGUUAUGCAGGCUGUACGACGCAGUGUGCAUCAGUCUGAGGAGUCUGGUGGUAAGUAAGCCUCUGCAGCAGACCCUGUCGGAGGCCAUGGGGGCGUGUGUGUGUGUGUGUGUGUGUGUGUGUGUGUGUGUGUGUGUGUGUGUGUGUGAACAUGUGUGAGGGUGUGGAGGUCCCACUCUUGCGGUCGCACUAGUGUGGAAUUCUCGGGUGUCAAGG
B8: ENSMUSG00000042529.384|Kcnj12 (ssRNA)
RNA: GGGAGUUCUACAGUCCGACGAUCGCUUCGAUAUCCGCAUGCUACAUGCUCACCAACCUGAACUGGUCAGGCUGGAUGCUGGCCACAGACAUGAUCAGUCCGACUUGAGUCCCUGCCCUGCCCUGGUUAUGCAGGCUGUACGACGCAGUGUGCAUCAGUCUGAGGAGUCUGGUGGUAAGUAAGCCUCUGCAGCAGACCCUGUCGGAGGCCAUGGGGGCGUGUGUGUGUGUGUGUGUGUGUGUGUGUGUGUGUGUGUGUGUGUGUGUGUGUGAACAUGUGUGAGGGUGUGGAGGUCCCAGGGUGUCUCUUGCGGUCGCACUAGUGUGGAAUUCUCGGGUGUCAAGG
B9: ENSMUSG00000042529.385|Kcnj12 (ssRNA)
RNA: GGGAGUUCUACAGUCCGACGAUCGCUUCGAUAUCCGCAUGCUACACCAACCUGAACUGGUCAGGCUGGAUGCUGGCCACAGACAUGAUCAGUCCGACUUGAGUCCCUGCCCUGCCCUGGUUAUGCAGGCUGUACGACGCAGUGUGCAUCAGUCUGAGGAGUCUGGUGGUAAGUAAGCCUCUGCAGCAGACCCUGUCGGAGGCCAUGGGGGCGUGUGUGUGUGUGUGUGUGUGUGUGUGUGUGUGUGUGUGUGUGUGUGUGUGUGAACAUGUGUGAGGGUGUGGAGGUCCCAGGGUGUGUGUAUCUCUUGCGGUCGCACUAGUGUGGAAUUCUCGGGUGUCAAGG
B10: ENSMUSG00000042529.382|Kcnj12 (ssRNA)
RNA: GGGAGUUCUACAGUCCGACGAUCGCUUCGAUAUCCGCAUGCUAUAAGGUGGGUUUCAUGCUCACCAACCUGAACUGGUCAGGCUGGAUGCUGGCCACAGACAUGAUCAGUCCGACUUGAGUCCCUGCCCUGCCCUGGUUAUGCAGGCUGUACGACGCAGUGUGCAUCAGUCUGAGGAGUCUGGUGGUAAGUAAGCCUCUGCAGCAGACCCUGUCGGAGGCCAUGGGGGCGUGUGUGUGUGUGUGUGUGUGUGUGUGUGUGUGUGUGUGUGUGUGUGUGUGUGAACAUGUGUGAGGGUGUGGAGCUCUUGCGGUCGCACUAGUGUGGAAUUCUCGGGUGUCAAGG
B11: ENSMUSG00000043670.183|Diras1|29:33;126:130;160:164;174:183;189:196;229:233 (ssRNA)
RNA: GGGAGUUCUACAGUCCGACGAUCGCUUCGAUAUCCGCAUGCUAGACAGAAUCUGAGCCUCUUUGCUGGUCAACACAACUCUGGAGACUGUCCCCCAUGUCUGCCCUGAGUUACGGAGCCCCUGUGGUAUCUGCGAGACUGUCCAGGAGACUUGAGUGGCUCCUGGGCCACACACCCACCCAGAUGAGGGUGACUUAGAAUUCACACAUUAUGUGCCACACACACACGAUGGCACACACACUGUCUUGGGAUGGGGUGUUCUUGCACCACUUACACAUCUUAGUGAGACCACAGUGUAAGUGGCCUCUUGCGGUCGCACUAGUGUGGAAUUCUCGGGUGUCAAGG
B12: ENSMUSG00000042529.381|Kcnj12 (ssRNA)
RNA: GGGAGUUCUACAGUCCGACGAUCGCUUCGAUAUCCGCAUGCUAUUUGGGUAAGGUGGGUUUCAUGCUCACCAACCUGAACUGGUCAGGCUGGAUGCUGGCCACAGACAUGAUCAGUCCGACUUGAGUCCCUGCCCUGCCCUGGUUAUGCAGGCUGUACGACGCAGUGUGCAUCAGUCUGAGGAGUCUGGUGGUAAGUAAGCCUCUGCAGCAGACCCUGUCGGAGGCCAUGGGGGCGUGUGUGUGUGUGUGUGUGUGUGUGUGUGUGUGUGUGUGUGUGUGUGUGUGUGAACAUGUGUGAGGGUCUCUUGCGGUCGCACUAGUGUGGAAUUCUCGGGUGUCAAGG

target: TDP-43 (Homo sapiens, UniProt Q13148 1-414); test: RNA Bind-n-Seq with designed 260-mer pool; 25 mM Tris-HCl, 150 mM KCl, 3 mM MgCl2, BSA (printed 500 mg/mL), 20 units/mL SUPERase IN; pH not stated; 500 nM RNA pool, 1 h, 4 C; TDP-43 5, 50, 500 nM; high values mean tight binding; settings: protein: recombinant; tags: SBP (GST cleaved off with PreScission; pGEX-GST-SBP)
Summary of the method: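 Binding (R) is the ratio of each oligo's mapped-read-normalized abundance in the bound fraction to its abundance in the input. To obtain it, SBP-tagged recombinant TDP-43 (5, 50 or 500 nM) on streptavidin beads was incubated with 500 nM of an in vitro-transcribed 260-nt 3′ UTR oligo pool for 1 h at 4 °C in 25 mM Tris-HCl, 150 mM KCl, 3 mM MgCl2, BSA and SUPERase IN. The RNA retained after washing was released with biotin, then reverse transcribed, amplified by PCR and sequenced.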

TDP-43, sequence (Q13148 whole entry): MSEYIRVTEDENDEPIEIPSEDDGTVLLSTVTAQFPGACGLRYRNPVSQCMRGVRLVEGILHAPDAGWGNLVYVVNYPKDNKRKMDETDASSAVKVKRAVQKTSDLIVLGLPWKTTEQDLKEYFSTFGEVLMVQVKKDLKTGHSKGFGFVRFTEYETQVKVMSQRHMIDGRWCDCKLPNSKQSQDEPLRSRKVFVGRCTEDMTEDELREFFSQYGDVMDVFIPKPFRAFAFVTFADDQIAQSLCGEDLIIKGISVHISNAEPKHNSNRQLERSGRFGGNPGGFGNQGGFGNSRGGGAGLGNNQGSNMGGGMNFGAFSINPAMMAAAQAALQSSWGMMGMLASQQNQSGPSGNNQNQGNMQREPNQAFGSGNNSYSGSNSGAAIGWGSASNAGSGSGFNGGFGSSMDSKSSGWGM

Binder | binding signal
B1 | 7.35 R (bound/input frequency ratio)
B2 | 0.914 R (bound/input frequency ratio)
B3 | 0.299 R (bound/input frequency ratio)
B4 | 2.94 R (bound/input frequency ratio)
B5 | 1.34 R (bound/input frequency ratio)
B6 | 0.764 R (bound/input frequency ratio)
B7 | 8.12 R (bound/input frequency ratio)
B8 | 7.66 R (bound/input frequency ratio)
B9 | 7.81 R (bound/input frequency ratio)
B10 | 6.14 R (bound/input frequency ratio)
B11 | 0.711 R (bound/input frequency ratio)
B12 | 6.18 R (bound/input frequency ratio)
